Measurements: PubChem BioAssay (NCATS)
Records with an inconclusive call do not appear. Activity calls are given as the source filed them. The call rests on the fitted dose curve; in most records, active means well fitted cell-killing curve with a large enough effect; inconclusive means small, poorly fitted or top-dose-only effect, or effect the other way; inactive means flat fitted curve, though single readings scatter.

assay: qHTS for Inhibitors of ATXN expression: Validation of Cytotoxic Assay (AID 588349); settings: cytotoxicity counter-screen for ATXN expression inhibitors, cell viability; series mostly up to 57.1 µM
Text: Spinocerebellar ataxia type 2 (SCA2) is a multisystem neurodegenerative disease caused by a dominantly-acting mutation leading to expansion of a polyQ domain in the ataxin-2 protein (ATXN2). SCA2 patients develop progressive ataxia and later lose function in other neuronal systems. Prominent parkinsonian signs develop in some patients. Similar to many neurodegenerative disorders, no symptomatic or disease-modifying treatments are known.
The primary objective of project is to identify compounds inhibiting ATXN2 expression and to test them for efficacy in SCA2 mouse models. To this end, in a collaboration between Dr. Daniel Scoles and scientists at NCGC, a cell-based assay adapted to high-throughput screening has been developed to screen the NIH Molecular Libraries Small Molecule Repository (MLSMR). Confirmed qHTS active compounds will be tested for toxicity against the human neuron-like SH-SY5Y cell line. This line is the parental cell type used to generate the transgenic line used in the primary assay, and so should provide an isogenic control to test the inherent toxicity of qHTS actives.
NIH Chemical Genomics Center [NCGC]
NIH Molecular Libraries Probe Centers Network [MLPCN]
Assay Submitter (PI): Stefan Pulst and Daniel Scoles, University of Utah
HEK293 cultured cells will be dosed with titrated compounds and incubated for 72 hr at 37 degrees C. Toxicity will be assessed using the CellTiter Glo kit (Promega), which uses intracellular ATP concentration as a viability marker.

Row | SMILES | outcome
1 | CC(C)N(CCC(C(N)=O)(c1ccccc1)c1ccccn1)C(C)C (centres undefined) | inactive
2 | CC(NC(C)(C)C)C(=O)c1cccc(Cl)c1 (centres undefined) | inactive
3 | C=C(C)[C@H]1CN[C@H](C(=O)O)[C@H]1CC(=O)O | inactive
4 | Cc1ncsc1CCCl | inactive
5 | CC(C)c1cccc(C(C)C)c1O | inactive
6 | CC(C)(C)NCC(O)c1ccccc1Cl (centres undefined) | inactive
7 | O=P1(N(CCCl)CCCl)NCCCO1 (centres undefined) | inactive
8 | NCCc1ccc(O)cc1 | inactive
9 | O=C(O)CCCc1ccc(N(CCCl)CCCl)cc1 | inactive
10 | O=c1[nH]oc2c1CCNC2 | inactive
11 | COc1ccc2c(c1OC)C(=O)O[C@H]2[C@@H]1c2cc3c(cc2CCN1C)OCO3 | inactive
12 | CCCCC/C=C\C/C=C\C/C=C\C/C=C\CCCC(=O)NCC(=O)O | inactive
13 | CCC1(c2ccc(N)cc2)CCC(=O)NC1=O (centres undefined) | inactive
14 | CN1C(=O)CCS(=O)(=O)C1c1ccc(Cl)cc1 (centres undefined) | inactive
